Results on ten molecules are retold here after ChEMBL document CHEMBL3988442, “University of Dundee, Small-Polar-MMV Screening Library” (2021).

What all share (design): scale not given: direction of the effect not stated beside the values
The target of experiment [1] is Protein translocase subunit SecA (Escherichia coli (strain K12)) (UniProt P10408). The experiment can be described thus: Assay to Identify E. coli SecA ATPase Inhibitors. Format: functional. As to conditions: 30 µM.
Experiment [2] addresses T1, Ubiquitin-activating enzyme e1, putative (Leishmania donovani (strain BPK282A1)) (UniProt E9BSI1).
T1 sequence (whole entry): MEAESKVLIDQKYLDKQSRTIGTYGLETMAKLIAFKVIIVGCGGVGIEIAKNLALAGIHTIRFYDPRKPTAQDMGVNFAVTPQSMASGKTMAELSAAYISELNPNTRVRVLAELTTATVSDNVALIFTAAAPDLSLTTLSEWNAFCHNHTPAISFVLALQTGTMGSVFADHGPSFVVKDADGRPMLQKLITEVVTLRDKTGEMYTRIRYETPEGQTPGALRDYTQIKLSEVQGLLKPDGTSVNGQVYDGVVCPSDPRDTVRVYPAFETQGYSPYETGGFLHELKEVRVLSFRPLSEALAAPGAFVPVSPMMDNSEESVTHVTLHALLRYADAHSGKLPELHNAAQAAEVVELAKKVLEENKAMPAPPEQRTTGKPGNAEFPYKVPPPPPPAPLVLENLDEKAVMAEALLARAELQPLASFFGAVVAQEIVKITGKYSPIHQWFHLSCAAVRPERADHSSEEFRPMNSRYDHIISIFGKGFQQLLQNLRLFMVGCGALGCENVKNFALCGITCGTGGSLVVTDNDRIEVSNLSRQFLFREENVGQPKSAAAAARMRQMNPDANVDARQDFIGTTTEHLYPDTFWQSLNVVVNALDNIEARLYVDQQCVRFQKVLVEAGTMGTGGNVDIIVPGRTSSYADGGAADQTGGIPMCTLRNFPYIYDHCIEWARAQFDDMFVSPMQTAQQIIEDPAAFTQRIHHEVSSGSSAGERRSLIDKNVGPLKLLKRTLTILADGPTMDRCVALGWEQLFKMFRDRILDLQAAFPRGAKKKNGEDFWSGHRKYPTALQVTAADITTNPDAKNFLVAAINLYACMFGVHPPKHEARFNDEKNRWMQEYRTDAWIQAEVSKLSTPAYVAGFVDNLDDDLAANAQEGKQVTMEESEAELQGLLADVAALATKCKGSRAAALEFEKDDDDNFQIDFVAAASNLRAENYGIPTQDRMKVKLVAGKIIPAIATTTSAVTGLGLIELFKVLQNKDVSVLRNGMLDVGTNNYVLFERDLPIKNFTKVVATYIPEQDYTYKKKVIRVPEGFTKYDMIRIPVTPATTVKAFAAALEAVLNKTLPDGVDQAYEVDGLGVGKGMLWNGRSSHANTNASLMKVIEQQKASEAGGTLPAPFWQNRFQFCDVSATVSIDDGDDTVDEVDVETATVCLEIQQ
Kind of experiment: Leishmania donovani Ubiquitin Activating Enzyme (LdE1). Format: functional. Conditions: 30 µM.

Experiment [3] concerns the target AMP-activated protein kinase, AMPK (Homo sapiens) (UniProt P54646+O43741+P54619+Q9UGJ0+Q9Y478+Q13131+Q9UGI9). Kind of experiment: AMP-dependent Kinase enzyme assay. An in vitro enzyme assay that detects ADP turnover that is directly proportional to AMPK activity. This uses naive AMPK that is activated during the assay with MK-8722. Format: functional. Conditions: 30 µM.

Experiment [4] addresses Sialic acid-binding Ig-like lectin 9 (Homo sapiens) (UniProt Q9Y336). The experiment can be described thus: Hs-Siglec9 ALPHAscreen SOP 20170721. Conditions: 10 µM. (In Alpha technology, singlet oxygen from a donor bead excites a nearby acceptor bead.)
Another experiment has as its system Trypanosoma cruzi. The experiment can be described thus: Trypanosoma cruzi phosphomannomutase and mannose-1-phosphate guanylyltransferase assay. Format: functional. As to conditions: 10 µM.
Experiment [5] addresses T2, Arginase-2, mitochondrial (Homo sapiens) (UniProt P78540).
T2 sequence (whole entry): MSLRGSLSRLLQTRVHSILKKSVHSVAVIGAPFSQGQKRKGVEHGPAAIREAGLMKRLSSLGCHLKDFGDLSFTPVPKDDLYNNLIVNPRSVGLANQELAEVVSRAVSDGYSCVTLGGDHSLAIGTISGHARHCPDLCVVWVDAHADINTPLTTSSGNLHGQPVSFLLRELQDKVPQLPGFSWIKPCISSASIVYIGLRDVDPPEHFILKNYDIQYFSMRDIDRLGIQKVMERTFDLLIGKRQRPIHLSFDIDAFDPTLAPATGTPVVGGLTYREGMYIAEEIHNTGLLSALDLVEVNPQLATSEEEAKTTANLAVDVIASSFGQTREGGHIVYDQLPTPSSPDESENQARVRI
Kind of experiment: in vitro enzyme assay to detect the production of urea directly proportional to the activity of Arginase II. Further: in the data most compounds retested in dose-response had high values. Format: functional. As to conditions: 33.3 µM.

In experiment [6] the target is T3, Proteasome subunit beta (Trypanosoma cruzi) (UniProt O96673).
T3 sequence (whole entry): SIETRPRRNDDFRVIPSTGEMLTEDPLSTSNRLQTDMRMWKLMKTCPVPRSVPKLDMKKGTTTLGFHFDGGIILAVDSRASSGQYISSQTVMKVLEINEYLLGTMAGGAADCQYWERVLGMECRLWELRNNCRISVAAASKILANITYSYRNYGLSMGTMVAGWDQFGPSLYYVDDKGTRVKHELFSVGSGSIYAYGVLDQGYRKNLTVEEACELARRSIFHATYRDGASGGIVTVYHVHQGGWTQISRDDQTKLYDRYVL
Kind of experiment: Trypanosoma cruzi proteasome chymotrypsin-like activity (TcProtChymo) assay. Further: in the data most compounds retested in dose-response had high values. Format: functional. As to conditions: 9.37 µM.

The species entered for another experiment is Homo sapiens. The experiment can be described thus: To identify inhibition of the IFN signalling (Jak-Stat) pathway via expression of an eGFP reporter gene under the control of an IFN-stimulated response element (ISRE) containing MxA promoter. Format: functional. Conditions: 30 µM.
Experiment [7] addresses T4, Tyrosyl-tRNA synthetase, putative (Trypanosoma cruzi (strain CL Brener)) (UniProt Q4DSP6).
T4 sequence (whole entry): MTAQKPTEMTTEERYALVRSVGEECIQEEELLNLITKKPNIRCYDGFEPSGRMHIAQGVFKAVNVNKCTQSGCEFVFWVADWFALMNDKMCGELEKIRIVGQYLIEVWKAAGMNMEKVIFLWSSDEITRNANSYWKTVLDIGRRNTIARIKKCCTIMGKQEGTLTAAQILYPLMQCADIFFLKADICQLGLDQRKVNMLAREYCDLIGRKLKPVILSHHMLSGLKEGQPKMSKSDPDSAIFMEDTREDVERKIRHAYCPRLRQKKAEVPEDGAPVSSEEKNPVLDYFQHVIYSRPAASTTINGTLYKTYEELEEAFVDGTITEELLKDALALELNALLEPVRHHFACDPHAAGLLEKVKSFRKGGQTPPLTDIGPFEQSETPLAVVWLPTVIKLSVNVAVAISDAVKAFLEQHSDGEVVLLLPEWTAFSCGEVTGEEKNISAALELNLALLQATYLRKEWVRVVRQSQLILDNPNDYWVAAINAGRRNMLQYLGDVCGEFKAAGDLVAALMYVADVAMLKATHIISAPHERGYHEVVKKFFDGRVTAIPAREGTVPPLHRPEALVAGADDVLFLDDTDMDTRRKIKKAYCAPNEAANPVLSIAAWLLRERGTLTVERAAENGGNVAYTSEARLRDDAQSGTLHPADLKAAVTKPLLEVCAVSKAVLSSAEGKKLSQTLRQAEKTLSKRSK
The experiment can be described thus: Trypanosoma cruzi tyrosyl tRNA synthetase (TcYRS) _High Tyrosine SOP. Further: in the data most compounds retested in dose-response had high values. Format: functional. Conditions: 30 µM.

Experiment [8] addresses T4, Tyrosyl-tRNA synthetase, putative (Trypanosoma cruzi (strain CL Brener)). The experiment can be described thus: Trypanosoma cruzi tyrosyl tRNA synthetase (TcYRS) SOP. Conditions: 30 µM. Format: functional.
For experiment [9], the target named is Chromo domain-containing protein 1 (Saccharomyces cerevisiae (strain ATCC 204508 / S288c) (Baker's yeast)) (UniProt P32657). Kind of experiment: ScCHD-1 Enzyme Inhibition Assay. Further: in the data most compounds retested in dose-response had high values. Format: functional. As to conditions: 30 µM.

For some assays here: Results with a measured potency or affinity are listed apart.

Chain of Protein translocase subunit SecA (Escherichia coli (strain K12)) (P10408 whole entry): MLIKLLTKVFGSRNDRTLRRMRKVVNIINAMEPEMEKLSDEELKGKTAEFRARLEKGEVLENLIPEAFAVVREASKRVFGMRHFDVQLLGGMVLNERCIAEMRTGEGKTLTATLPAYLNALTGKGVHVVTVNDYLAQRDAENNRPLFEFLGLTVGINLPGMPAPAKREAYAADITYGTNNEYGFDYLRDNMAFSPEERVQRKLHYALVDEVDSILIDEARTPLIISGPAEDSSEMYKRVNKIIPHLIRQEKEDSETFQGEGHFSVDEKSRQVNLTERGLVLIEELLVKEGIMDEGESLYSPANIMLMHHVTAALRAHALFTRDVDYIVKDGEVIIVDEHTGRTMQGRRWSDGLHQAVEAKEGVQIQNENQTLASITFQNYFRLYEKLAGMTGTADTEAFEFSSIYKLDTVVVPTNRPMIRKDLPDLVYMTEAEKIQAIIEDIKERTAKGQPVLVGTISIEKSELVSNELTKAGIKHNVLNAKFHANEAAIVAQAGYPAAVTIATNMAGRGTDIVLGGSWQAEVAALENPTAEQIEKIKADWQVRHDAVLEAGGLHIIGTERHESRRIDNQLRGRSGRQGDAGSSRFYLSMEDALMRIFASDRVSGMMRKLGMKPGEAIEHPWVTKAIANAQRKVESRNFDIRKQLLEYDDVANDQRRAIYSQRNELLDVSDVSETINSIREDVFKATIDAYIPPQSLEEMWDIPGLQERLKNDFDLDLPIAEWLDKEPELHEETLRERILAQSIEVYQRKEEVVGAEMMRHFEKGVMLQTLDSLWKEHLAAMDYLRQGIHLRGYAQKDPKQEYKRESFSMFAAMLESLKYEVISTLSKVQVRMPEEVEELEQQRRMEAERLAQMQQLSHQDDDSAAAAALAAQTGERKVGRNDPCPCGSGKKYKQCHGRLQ
Chain of Sialic acid-binding Ig-like lectin 9 (Homo sapiens) (Q9Y336 whole entry): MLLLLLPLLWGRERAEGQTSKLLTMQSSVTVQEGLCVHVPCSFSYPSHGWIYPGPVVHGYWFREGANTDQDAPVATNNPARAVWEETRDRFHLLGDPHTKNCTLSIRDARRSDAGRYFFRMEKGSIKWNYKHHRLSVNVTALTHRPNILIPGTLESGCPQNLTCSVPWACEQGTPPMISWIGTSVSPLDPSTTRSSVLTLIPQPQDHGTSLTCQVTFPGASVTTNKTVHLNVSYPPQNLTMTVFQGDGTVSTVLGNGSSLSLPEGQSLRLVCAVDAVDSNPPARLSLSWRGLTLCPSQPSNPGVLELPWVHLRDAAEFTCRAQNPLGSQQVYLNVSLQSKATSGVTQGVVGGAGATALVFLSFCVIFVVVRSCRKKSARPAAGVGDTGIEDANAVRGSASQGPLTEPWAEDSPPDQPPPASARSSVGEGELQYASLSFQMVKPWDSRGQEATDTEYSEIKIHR
Chain of Chromo domain-containing protein 1 (Saccharomyces cerevisiae (strain ATCC 204508 / S288c) (Baker's yeast)) (P32657 whole entry, the tested form may be a part): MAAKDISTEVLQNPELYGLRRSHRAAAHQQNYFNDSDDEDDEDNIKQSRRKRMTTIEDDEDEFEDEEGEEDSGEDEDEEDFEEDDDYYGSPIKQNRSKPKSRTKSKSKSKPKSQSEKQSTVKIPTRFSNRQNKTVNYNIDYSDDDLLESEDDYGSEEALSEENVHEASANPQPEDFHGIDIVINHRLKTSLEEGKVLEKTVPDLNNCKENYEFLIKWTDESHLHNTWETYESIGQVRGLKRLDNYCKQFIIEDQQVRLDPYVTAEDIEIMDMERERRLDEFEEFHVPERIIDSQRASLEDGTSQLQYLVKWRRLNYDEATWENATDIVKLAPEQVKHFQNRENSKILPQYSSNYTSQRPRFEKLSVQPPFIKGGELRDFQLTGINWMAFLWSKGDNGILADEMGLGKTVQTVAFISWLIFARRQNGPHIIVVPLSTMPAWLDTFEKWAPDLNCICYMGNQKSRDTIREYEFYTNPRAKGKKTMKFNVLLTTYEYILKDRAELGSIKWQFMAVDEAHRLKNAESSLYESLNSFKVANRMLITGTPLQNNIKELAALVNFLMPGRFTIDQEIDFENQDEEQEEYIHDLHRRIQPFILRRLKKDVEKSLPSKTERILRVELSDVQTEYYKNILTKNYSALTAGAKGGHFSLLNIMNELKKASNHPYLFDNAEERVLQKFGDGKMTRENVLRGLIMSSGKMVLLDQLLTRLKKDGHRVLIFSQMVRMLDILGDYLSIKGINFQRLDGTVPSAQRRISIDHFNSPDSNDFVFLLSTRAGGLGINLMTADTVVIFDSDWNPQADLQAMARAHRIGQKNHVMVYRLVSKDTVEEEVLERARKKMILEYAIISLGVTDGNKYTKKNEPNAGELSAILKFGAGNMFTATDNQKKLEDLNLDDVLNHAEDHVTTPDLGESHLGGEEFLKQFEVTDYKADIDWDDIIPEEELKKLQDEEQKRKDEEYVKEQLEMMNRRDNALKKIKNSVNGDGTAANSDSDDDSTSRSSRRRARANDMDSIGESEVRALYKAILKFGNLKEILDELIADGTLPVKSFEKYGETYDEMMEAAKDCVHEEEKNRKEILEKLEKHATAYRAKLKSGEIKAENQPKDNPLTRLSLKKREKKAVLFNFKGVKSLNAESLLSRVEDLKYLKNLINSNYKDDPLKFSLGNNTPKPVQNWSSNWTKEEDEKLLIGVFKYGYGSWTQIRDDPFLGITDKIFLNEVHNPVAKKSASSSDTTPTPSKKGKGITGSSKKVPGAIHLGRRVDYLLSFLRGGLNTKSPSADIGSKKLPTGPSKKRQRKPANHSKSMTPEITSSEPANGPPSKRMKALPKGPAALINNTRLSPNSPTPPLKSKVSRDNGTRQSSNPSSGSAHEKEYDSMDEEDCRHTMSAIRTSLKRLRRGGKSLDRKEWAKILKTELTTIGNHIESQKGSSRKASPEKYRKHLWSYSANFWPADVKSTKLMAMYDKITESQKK

`c1csc(CN2CCn3c(Cn4cncn4)cnc3C2)n1`: the Percent Effect is -3.71% in [1]; 2.67% in experiment [2]; 12.1% in experiment [3]; 4.38% in experiment [4]; -0.984% with Trypanosoma cruzi; 4.43% in experiment [5]. Further, the Percent Effect is 6.08% in experiment [6]; -18.1% in the experiment filed under Homo sapiens; 2.13% in experiment [7]; 1.28% in experiment [8]; -1.62% in experiment [9].
As to `Cn1nc(CNC(=O)NCc2ccc(Cl)cc2)c2c1CCOC2`, the Percent Effect in experiment [1] was -4.99%; in experiment [2] it was 5.2%; in [3], 6.43%; in experiment [4] it was 7.81%; in the experiment on Trypanosoma cruzi it was 3.45%; in experiment [5], -7.1%. Moreover, the Percent Effect was -3.83% in experiment [6]; 20.2% in the experiment filed under Homo sapiens; 0% in [7]; -3.85% in experiment [8]; -5.33% in [9].
Turning to `CC(C)NC(=O)c1ccc2c(c1)nc1n2CCN(C(C)C)C1`, the Percent Effect in experiment [1] was -0.173%; in experiment [2], 4%; in [3], 2.97%; in experiment [4], 4.16%; with Trypanosoma cruzi, -5.11%; in [5], -13.2%. In addition, the Percent Effect is 19.2% in [6]; -1.16% in the experiment listed under Homo sapiens; 6.35% in experiment [7]; 7.69% in experiment [8]; -10.7% in experiment [9].
As for `COc1ccc(Cl)cc1NCC(=O)NCCc1ccccn1`, the Percent Effect in [1] is -3.56%; in [2], -5.41%; in [3] it was -7.1%; in experiment [4] it was 3.7%; with Trypanosoma cruzi, -7.64%; in [5], 0.401%. The Percent Effect was found to be 1.62% in experiment [6]; 20.4% in the experiment listed under Homo sapiens; 0.493% in [7]; 1.24% in experiment [8]; 0.208% in [9].
Turning to `O=S(=O)(N(Cc1ccccn1)C1CC1)N1CCCC1c1ccco1` (stereo not given), the Percent Effect in experiment [1] is -4.42%; in experiment [2], 16.2%; in experiment [3] it was 0.691%; in experiment [4], 9.84%; with Trypanosoma cruzi, 5.66%; in experiment [5] it was -2.77%. In addition, the Percent Effect in [6] was 0.359%; in the experiment filed under Homo sapiens, 5.33%; in [7] it was 3.96%; in [8] it was 18.3%; in [9], -5.26%.
Turning to `COc1cccc(CN(C)S(=O)(=O)N2CCOCC2)c1`, the Percent Effect in [1] was -1.1%; in [2], 13.2%; in experiment [3], 1.96%; in experiment [4], -0.478%; in the experiment on Trypanosoma cruzi, 2.63%; in experiment [5], -10.7%. The Percent Effect in [6] was 22.1%; in the experiment listed under Homo sapiens, 23.5%; in experiment [7], 5.32%; in [8], 18.2%; in experiment [9] it was -6.9%.
`CC(=O)N1CCCC(c2cnc(-c3c(C)nn(C)c3C)cn2)C1` (stereo not given): the Percent Effect in [1] is -2.17%; in experiment [2] it was 0%; in experiment [3] it was 6.16%; in experiment [4], -0.374%; in the experiment with Trypanosoma cruzi it was -2.17%; in experiment [5], -1.17%. In addition, the Percent Effect in [6] was -4.67%; in the experiment filed under Homo sapiens, 8.02%; in [7], 2.13%; in [8] it was 6.41%; in experiment [9] it was -1.64%.
For `Oc1cc(CCC2CCCCN2)cc(-c2ccncc2)c1` (stereo not given), the Percent Effect is -5.49% in experiment [1]; 0% in experiment [2]; -8.16% in experiment [3]; 0.305% in experiment [4]; -3.92% in the experiment with Trypanosoma cruzi; 0.909% in [5]. Further, the Percent Effect in experiment [6] is 20.1%; in the experiment listed under Homo sapiens it was 1.09%; in experiment [7], 2.15%; in experiment [8], 7.5%; in experiment [9] it was -3.03%.
In the case of `Cc1ccn(-c2ccccc2NCc2cccnc2C)n1`, the Percent Effect is -0.328% in [1]; 0% in [2]; 2.86% in experiment [3]; -2.06% in [4]; -0.196% in the experiment with Trypanosoma cruzi; 0% in experiment [5]. In addition, the Percent Effect in experiment [6] is 3.02%; in the experiment listed under Homo sapiens, 17.4%; in experiment [7] it was -1.07%; in experiment [8], -2.5%; in experiment [9] it was -0.646%.
As to `c1ccc(CN2CCCC(c3nccnc3-n3ccnc3)C2)cc1` (stereo not given), the Percent Effect in [1] was -1.15%; in [2], 10.7%; in experiment [3], 4.45%; in [4] it was -1.75%; in the experiment on Trypanosoma cruzi, 0.591%; in [5], -0.233%. Further, the Percent Effect was 14.5% in experiment [6]; 7.14% in the experiment filed under Homo sapiens; 5.32% in experiment [7]; 6.41% in experiment [8]; -0.742% in [9].
